Source: PubChem BioAssay
GCN5L2 inh: blocks human GCN5L2 histone acetyltransferase; Q92830; GCN5L2 HAT assay, ThioGlo1 CoA-SH fluorescence; Potency, µM (highest dose often 58.9 µM), without a hit: at the highest dose activity change, negative = inhibition, usual class: inhibitors; hit rate 0.21% among 390,000; AID 504327; note: potency is the fitted concentration of half-maximal effect; % is set by controls: 0 for no effect and ±100 for the full control effect
Target sequence (Q92830 whole entry, looked up): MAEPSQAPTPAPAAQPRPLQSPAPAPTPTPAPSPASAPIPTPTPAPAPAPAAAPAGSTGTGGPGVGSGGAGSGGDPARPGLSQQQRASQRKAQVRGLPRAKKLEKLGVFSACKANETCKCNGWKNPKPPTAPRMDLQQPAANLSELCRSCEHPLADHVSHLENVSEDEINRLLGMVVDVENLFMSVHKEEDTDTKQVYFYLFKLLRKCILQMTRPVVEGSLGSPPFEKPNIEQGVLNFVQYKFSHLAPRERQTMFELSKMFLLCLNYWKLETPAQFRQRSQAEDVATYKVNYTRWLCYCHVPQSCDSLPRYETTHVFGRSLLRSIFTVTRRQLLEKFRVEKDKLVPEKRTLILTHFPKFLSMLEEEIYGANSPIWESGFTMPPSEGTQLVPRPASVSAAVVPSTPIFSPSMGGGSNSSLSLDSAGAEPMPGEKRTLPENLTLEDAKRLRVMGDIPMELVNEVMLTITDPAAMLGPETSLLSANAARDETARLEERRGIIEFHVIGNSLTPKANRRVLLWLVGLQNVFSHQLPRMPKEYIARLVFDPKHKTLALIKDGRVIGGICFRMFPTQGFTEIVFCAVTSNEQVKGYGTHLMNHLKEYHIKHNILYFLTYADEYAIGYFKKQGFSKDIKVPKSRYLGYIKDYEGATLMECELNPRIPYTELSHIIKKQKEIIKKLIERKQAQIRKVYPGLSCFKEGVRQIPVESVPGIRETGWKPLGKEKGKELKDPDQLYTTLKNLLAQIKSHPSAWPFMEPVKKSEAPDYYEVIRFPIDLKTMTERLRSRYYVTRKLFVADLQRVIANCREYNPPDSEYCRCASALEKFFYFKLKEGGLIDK
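ThioGlo1-coupled HAT assay: 20nM GCN5L2, 70uM acetyl-CoA, 75uM H3(1-25) peptide, pH 7.5. Fluorescence read at 340/540nm at start and after 20 min at room temperature.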
PLK1 PBD block: inhibitors of human PLK1 polo-box domain binding; P53350; hit rate 2.8% among 360,000; Potency, µM, for inactives: max response, negative = inhibition, most hits filed as inhibitors; Plk1 PBD binding of FITC phosphopeptide, fluorescence polarization; note: potency is the fitted concentration of half-maximal effect; series mostly up to about 57 µM; % is set by controls: 0 for no effect and ±100 for the full control effect; nearly all actives have a fitted effect of over 65% in size
JMJD2A Tudor: JMJD2A Tudor domain (human) inhibition. O75164. AlphaScreen JMJD2A-Tudor / H3K4me3 peptide binding. Potency, µM (top dose mostly 114 µM), inactives show at the top dose activity change, negative = inhibition, actives largely listed as inhibitors. hit rate 4.4% among 390,000. AID 504339; note: potency is the fitted concentration of half-maximal effect; % is set by controls: 0 for no effect and ±100 for the full control effect; nearly all actives have a fitted effect of over 50% in size
HP1b chromo inh: blocks HP1-beta chromodomain binding to methylated histone tails; AID 540317; AlphaScreen HP1-beta / biotin-H3K9me3 peptide binding; hit rate 0.56% among 390,000; Potency, µM (top dose mostly 114 µM), without a hit: at the top dose activity change, negative = inhibition, most hits filed as inhibitors; P83916; note: potency is the fitted concentration of half-maximal effect; nearly all actives have a fitted effect of over 70% in size
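HP1-beta protein (50 nM final) preincubated 30 min at room temperature with biotinylated H3(1-18)K9me3 peptide (50 nM) in PBS pH 7.4, 0.01% Tween-20, then compound added for 30 min. AlphaScreen streptavidin donor/nickel chelate acceptor beads (10 ug/mL final), 30 min dark, luminescence read.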
PI5P4K alpha inh: blocks human PI5P4K alpha kinase activity; P48426; PI5P4Kalpha enzyme, ADP-Glo luminescence, 60 min; active compounds read low; max response, %; hit rate 1.2% among 330,000; AID 652105; active = max response of -50% or lower; inconclusive = between -30% and -50%; inactive = -30% or higher; note: value at the top dose of about 77 µM; % is set by controls: 0 for no effect and ±100 for the full control effect
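Human PI5P4Kalpha with substrate in 0.038 M HEPES pH 7.4, 0.28 mM EGTA, 0.1% CHAPS, 5% DMSO; reaction started with 5 microM ATP (final), 60 min at room temperature. ADP formed read by ADP-Glo luminescence.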
BAZ2B inh: blocks human BAZ2B | Q9UIF8 | AlphaScreen BAZ2B-H3K14Ac peptide displacement | hit rate 4.4% among 360,000 | Potency, µM (titrated, usually from 114 µM), without a hit: at the highest dose activity change, negative = inhibition, usual class: inhibitors; note: potency is the fitted concentration of half-maximal effect; % is set by controls: 0 for no effect and ±100 for the full control effect; nearly all actives have a fitted effect of over 60% in size
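AlphaScreen displacement: compounds (up to 110uM) incubated 30 min at room temperature with a preformed 50 nM BAZ2B/50 nM biotinylated H3K14Ac peptide complex in PBS pH 7.4 with Tween-20. Donor and acceptor beads at 10 ug/mL final added, 20 min light-protected before reading.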
Starred values were filed as active, the others as inactive; [ ] = another dose, or the depositor's remark. This is a sample that favours compounds with a hit; in the whole collection about 7% have one here. Unless noted, calls come from the whole dose curve; as a rule, active = well fitted curve in the direction sought with a large enough effect; inconclusive = small, poorly fitted or top-dose-only effect, or another doubt; inactive = no such curve, though single readings can be large; an effect the other way counts as inactive or inconclusive.

Screening C[n+]1cc(P(=S)(c2ccccc2)c2ccccc2)n2ccccc21 returned JMJD2A Tudor 10.9%.
Screening C=CC[C@]1(O)CCC2C3CCC4=CCCCC4C3CCC21C (stereo partly specified) returned GCN5L2 inh -1.1%.
For Cc1ccc(/C=C2\C(=O)NC(=O)N(CC3CCCO3)C2=O)s1 (stereo unspecified) the results were GCN5L2 inh -2.7%, PLK1 PBD block 4.74µM*, JMJD2A Tudor -23.4%, HP1b chromo inh 27.0%, PI5P4K alpha inh inconclusive and BAZ2B inh inconclusive.
Screening CCC(C)n1c(O)c(C(c2ccccn2)c2c(O)n(C(C)CC)c(=S)[nH]c2=O)c(=O)[nH]c1=S (stereo unspecified) returned GCN5L2 inh -6.2%, PLK1 PBD block inconclusive, JMJD2A Tudor inconclusive, HP1b chromo inh 29.3% and BAZ2B inh 35.5µM*.
Screening Clc1ccc(CO[C@@H](Cn2ccnc2)c2ccc(Cl)cc2Cl)cc1 returned GCN5L2 inh -2.5%[21.4 µM].
Cc1cc(-c2cc(C)c(N)c(C)c2)cc(C)c1N was read as PLK1 PBD block 0.3%, JMJD2A Tudor 50.1µM*, HP1b chromo inh inconclusive and PI5P4K alpha inh -0.1.
Cn1cccc1/C=C1\C(=O)NC(=O)N(CCC2=CCCCC2)C1=O was read as GCN5L2 inh 39.9%, PLK1 PBD block -12.3%, JMJD2A Tudor -18.2%, HP1b chromo inh -10.6%, PI5P4K alpha inh -21.3 and BAZ2B inh -9.4%.
`COc1cc(-c2ccc(N)c(OC)c2)ccc1N` gave GCN5L2 inh -8.9%, PLK1 PBD block -13.5%, JMJD2A Tudor inconclusive, HP1b chromo inh inconclusive, PI5P4K alpha inh -0.8 and BAZ2B inh 50.1µM*.
`COc1ccc(CNCC(=O)N2CCC3(CC2)OCCO3)cc1` gave GCN5L2 inh -0.1%, PLK1 PBD block -1.5%, JMJD2A Tudor 12.6µM*, HP1b chromo inh inconclusive and BAZ2B inh 35.5µM*.
`CN1C(=O)C(=Cc2c(OCc3cnc(Cl)s3)ccc3ccccc23)C(=O)N(C)C1=O` gave GCN5L2 inh -14.6%, PLK1 PBD block 4.74µM*, JMJD2A Tudor -1.7%, HP1b chromo inh 39.6%, PI5P4K alpha inh -23.8 and BAZ2B inh inconclusive.
CCN(CCCNS(=O)(=O)c1ccc2c(c1)oc(=O)n2C)c1cccc(C)c1 was read as GCN5L2 inh -16.5%, PLK1 PBD block 23.8µM*, JMJD2A Tudor 15.8µM*, HP1b chromo inh inconclusive, PI5P4K alpha inh -18.5 and BAZ2B inh -32.1%.
`COc1ccc(C(=O)N2CCC3(CC2)OCCO3)cc1` gave GCN5L2 inh -1.1%, PLK1 PBD block -3.7%, JMJD2A Tudor -1.4%, HP1b chromo inh 25.6%, PI5P4K alpha inh 0.8 and BAZ2B inh 11.9%.
`C=C(C)Cn1c(-c2cccc([N+](=O)[O-])c2)n[nH]c1=S` gave GCN5L2 inh -0.2%, PLK1 PBD block -16.3%, JMJD2A Tudor 8.91µM*, HP1b chromo inh 11.0%, PI5P4K alpha inh -15.9 and BAZ2B inh -15.7%.
For COc1ccccc1N1CCN(Cc2ccccc2F)CC1 the results were GCN5L2 inh -4.3%, PLK1 PBD block -0.4%, JMJD2A Tudor 6.31µM*, HP1b chromo inh inconclusive, PI5P4K alpha inh 3.2 and BAZ2B inh 44.7µM*.
Screening CCC1COC(Cn2cncn2)(c2ccc(Cl)cc2Cl)O1 (stereo unspecified) returned GCN5L2 inh 17.8%.
Cc1cc(C(=O)C[N+]23CCN(CC2)CC3)c(C)n1-c1ccc(Br)cc1 was read as GCN5L2 inh -8.8%, PLK1 PBD block -3.4%, JMJD2A Tudor -19.2%, HP1b chromo inh 4.2%, PI5P4K alpha inh -5.8 and BAZ2B inh 79.4µM*.
Screening O=C(COc1ccc(Cl)cc1)N1CCN(C2CCCC2)CC1 returned GCN5L2 inh -4.9%, PLK1 PBD block 0.3%, JMJD2A Tudor 20µM*, HP1b chromo inh inconclusive, PI5P4K alpha inh -4.0 and BAZ2B inh 50.1µM*.
